Screens from PubChem.
Tb PYK inh: T. brucei pyruvate kinase inhibition | Potency, µM (series often up to 76.8 µM), inactives show at the top dose activity, negative = inhibition, hits mostly inhibitors | actives 0.12% (n = 410,000) | TbPYK enzyme, Kinase-Glo Plus ATP luminescence, 45 min | Q57TT1 | AID 624173; also: potency is read from the fitted curve at half-maximal effect; % is scaled to controls: 0 for no effect and ±100 for the full control effect; nearly all actives have a fitted effect of over 50% in size
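In this concentration-response screen, enzyme-free wells defined baseline while DMSO plates tracked drift. Each reaction combined TbPYK, substrate, compound and 130 uM ADP for 45 min at room temperature. Kinase-Glo Plus luminescence gave the signal.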
FBPA Giardia inh: blocks Giardia fructose-bisphosphate aldolase activity; actives 0.71% (n = 290,000); purified Giardia FBPA; AID 2451; Potency, µM (series often up to 59.6 µM), without a hit: at the highest dose activity, negative = inhibition, usual class: inhibitors; also: potency is read from the fitted curve at half-maximal effect; % is scaled to controls: 0 for no effect and ±100 for the full control effect; nearly all actives have a fitted effect of over 55% in size
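Giardia FBPA (40 nM reagent) was preincubated 10 min at RT with compound (up to 57.5 uM final), then substrate plus GAPDH/TPI/NAD/arsenate coupling system with diaphorase/resazurin was added; resorufin fluorescence (525/598 nm) was read after 20 min.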
Shiga toxin inh: blocks Shiga toxin action in Vero cells; Vero cells, Shiga toxin protein synthesis inhibition reporter; inhibition, % at 38.7 µM; actives 9.2% (n = 290,000); AID 2315; in the data active = inhibition mostly above about 28%, no sharp cut-off; inactive = mostly below about 43%; also: 0% is about no effect
LmPK inh: LmPK (Leishmania mexicana) enzyme inhibition | actives 0.37% (n = 290,000) | purified LmPK, Kinase-Glo ATP luminescence, 1 h | Potency, µM (top dose mostly 57.5 µM), without a hit: at the top dose activity change, negative = inhibition, most hits filed as inhibitors | Q27686; also: potency is read from the fitted curve at half-maximal effect; % is scaled to controls: 0 for no effect and ±100 for the full control effect
Target sequence (Q27686 whole entry, looked up): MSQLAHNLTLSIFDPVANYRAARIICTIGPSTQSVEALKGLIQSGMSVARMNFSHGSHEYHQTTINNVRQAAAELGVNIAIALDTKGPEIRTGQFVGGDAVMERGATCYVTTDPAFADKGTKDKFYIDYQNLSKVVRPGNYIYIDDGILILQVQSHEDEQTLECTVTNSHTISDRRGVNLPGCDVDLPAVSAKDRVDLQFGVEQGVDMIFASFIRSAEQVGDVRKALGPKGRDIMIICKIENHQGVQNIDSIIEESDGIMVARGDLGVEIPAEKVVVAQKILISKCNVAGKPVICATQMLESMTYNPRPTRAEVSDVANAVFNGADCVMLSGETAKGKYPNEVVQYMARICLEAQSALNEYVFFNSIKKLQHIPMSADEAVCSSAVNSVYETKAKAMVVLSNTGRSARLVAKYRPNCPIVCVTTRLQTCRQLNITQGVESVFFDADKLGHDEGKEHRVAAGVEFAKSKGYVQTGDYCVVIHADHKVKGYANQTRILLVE
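qHTS format; LmPK 0.1 nM; substrates PEP 0.5 mM and ADP 0.1 mM. One-hour room-temperature incubation, then coupled luciferase luminescence; 0.5 nM enzyme wells mark activation.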
Cycloheximide cs: counter-screen for Shiga toxin inhibitors: cycloheximide protein synthesis inhibition; cell reporter, cycloheximide protein synthesis inhibition counterscreen; max response, %; actives 12% (n = 300,000); AID 2314; in the data active = max response mostly above about 13%, no sharp cut-off; inactive = mostly below about 14%; also: read at 38.3 µM for the half of the compounds with a filed dose; 0% is about no effect
RE007 growth inh: less growth of the S. pombe RE007 Vpr strain; Potency, µM (series often up to 92.2 µM), inactives show top-dose activity change, negative = less growth, actives largely listed as inhibitors; actives 0.21% (n = 360,000); S. pombe RE007 Vpr strain, BacTiter-Glo ATP luminescence, 24 h; active = well fitted falling curve with a large enough effect; inconclusive = small, poorly fitted or top-dose-only effect; inactive = no such curve, though single readings can be large or run the other way; also: potency is read from the fitted curve at half-maximal effect; % is scaled to controls: 0 for no effect and ±100 for the full control effect; nearly all actives have a fitted effect of over 50% in size
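Fission yeast strain RE007, carrying one chromosomally integrated HIV-1 vpr copy, was seeded at OD 0.01 in PMG+AL medium with 23 nL pinned compound. After 24 h at 30 °C and 99% humidity, viability was read by BacTiter-Glo luminescence.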
* = called active by the depositor; ? = inconclusive; · = no result shown; [ ] = remark or other dose. The sample as a whole holds a higher share of hits than the screen did. Unless noted, calls follow the shape of the dose curve; as a rule, active = well fitted curve in the direction sought with a large enough effect; inconclusive = small, poorly fitted or top-dose-only effect, or another doubt; inactive = no such curve, though single readings can be large; an effect the other way counts as inactive or inconclusive.

SMILES	Tb PYK inh	FBPA Giardia inh	Shiga toxin inh	LmPK inh	Cycloheximide cs	RE007 growth inh
Cc1ccc2[nH]c(=O)c3cc(C(=O)N(C)Cc4ccco4)sc3c2c1	-0.1%	-5.9%	48.0	17.8%	23.3*	2.8%
COc1ccc(CNC(=O)c2cc3oc4ccccc4c3n2C)cc1OC	-1.4%	·	·	·	·	·
Cc1sc(NC(=S)Nc2ccc(F)cc2)c(C(N)=O)c1C	-20.6%	?	48.2	-0.6%	-0.9	6.0%
O=C(NCCc1c[nH]c2ccccc12)c1ccc(S(=O)(=O)NCc2ccco2)cc1	-0.3%	-12.0%	-2.6	6.6%	16.1*	-3.7%
Clc1ccc(OCc2cnc(Cl)s2)cc1	-7.7%	1.1%	49.5	-4.5%	25.6*	-11.5%
Cc1ccc(N=C2N=C(N)c3ccccc32)c(C)c1	5.4%	5.4%	18.9	5.3%	7.6	-27.5%
Fc1cccc(NCc2ccccc2-c2nnc(-c3ccccc3Cl)o2)c1	2.1%	·	·	·	·	·
Cc1c(C(=O)N/N=C/c2ccc(N3CCOCC3)cc2)nc2ccccn12	-9.0%	-0.2%	-3.1	7.0%	-8.6	5.7%
Cc1ccc(/C=N/Nc2nnc(Cl)c3ccccc23)cc1	0.0%	-13.9%	46.3*	-17.3%	46.4*	-20.1%
CC(=O)Nc1ccc(S(=O)(=O)n2nc(-c3ccc(C)cc3)nc2N)cc1	-7.5%	2.3%	14.5	4.6%	8.3	3.7%
CCCCC[C@H](O)/C=C\[C@H]1[C@H](C/C=C\CCCC(=O)O)[C@@H](O)C[C@H]1O (tested in a mixture with another compound)	2.9%[33.2 µM]	-2.8%[21.7 µM]	·	·	·	·
O=C(Nc1ccccc1)Nc1ccc2ccccc2c1	-2.3%	3.8%	81.0*	-2.5%	51.7*	-8.3%
Cn1cnnc1SCC(=O)Nc1ccccc1F	1.4%	3.2%	-6.2	2.8%	-2.2	0.2%
Cc1ccc(NC(=O)NCc2cccn2C)cc1C	2.0%	3.9%	58.8*	-2.6%	18.1*	-9.5%
C=CCn1c(C)cc(C(=O)CSc2nc3ccccc3o2)c1C	-9.4%	-9.0%	110.4*	-5.3%	62.0*	3.9%
CCCCN(CC)CCCNC(=O)c1ccc2c(c1)NC(=O)CN2C	-2.8%	·	·	·	·	·
Cc1noc(C)c1S(=O)(=O)Nc1ccc(C(=O)Nc2ccc(Br)cc2)cc1	-0.1%	·	·	·	·	·
Cc1c(C(=O)N2CCc3ccccc3C2)oc2ccc(Br)cc12	0.5%	·	·	·	·	-11.3%
CCc1ccc(/C=C2\SC(=S)N(CCC(=O)NCCCN3CCOCC3)C2=O)cc1	-0.2%	·	46.4*	-1.2%	44.9*	3.5%
Oc1ccc2ccc3[nH]cnc3c2c1	-0.7%	-10.2%	74.1*	3.2%	52.9*	·
Cc1cccc(C(=O)N/N=C/c2ccc3c(c2)OCO3)n1	-1.8%	-4.2%	40.8	-5.2%	17.6	-5.3%
O=C(Nc1ccc(N2CCOCC2)cc1)Nc1ccc(Cl)c(Cl)c1	-4.8%	-0.7%	39.9	12.9%	19.5*	6.1%
CCCc1cc(OC)c2c(c1)OCO2	·	-6.3%	·	·	·	·
Cc1ccc(-c2noc(CSc3nnc(C)n3-c3ccc(C)c(C)c3)n2)cc1	0.6%	·	·	·	·	·
COc1cc(C(=O)Oc2ccccc2/C=N/NC(=O)c2ccc(Cl)cc2)cc(OC)c1OC	-3.3%	-2.3%	54.9*	0.8%	15.4*	-0.6%
COc1cc(/C=N/NC(N)=O)cc([N+](=O)[O-])c1O	-5.3%	-16.3%	-2.8	-12.8%	-1.4	-7.3%
Cc1ccc(C)c(N2CCN(C(=O)CN3C(=O)COc4ccc(S(=O)(=O)N5CCC(C)CC5)cc43)CC2)c1	-0.6%	·	·	·	·	·
